Bioassay records as filed in PubChem.
FAS TE block = FAS thioesterase (human) inhibition; P49327; recombinant FAS-TE, OMFH fluorogenic substrate, fluorescence endpoint; inhibition, % at 15 µM; 0.67% of 360,000 active;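 active means compounds whose normalised, plate-corrected inhibition of enzyme fluorescence in the single-dose primary screen is 50% or more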;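 further: 0% = DMSO with enzyme and 100% = substrate without enzyme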
ADAM17 inh = ADAM17 inhibition, QFRET primary screen; P78536; recombinant ADAM17, EDANS/DABCYL FRET peptide cleavage; inhibition, % at 6.95 µM; 0.83% of 370,000 active; AID 720648;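 active means inhibition above the mean of compounds lying between control limits plus 3 SD, set per campaign, cut at about 8.5% in these data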;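 further: 0% = DMSO-only wells as the low control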
GRIN3A LBD mod = NR3A (human) ligand-binding domain modulation | NR3A LBD differential scanning fluorimetry, Tm shift; 0% = protein alone, 100% = glycine-bound protein | Tm shift relative to glycine control, % at 25 µM | 2.5% of 340,000 active | AID 1259313;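 active means melting temperature shift of at least 10% of the positive control shift, at one fixed dose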
ADAM10 inh = ADAM10 inhibition, QFRET primary screen; O14672; recombinant ADAM10, EDANS/DABCYL FRET peptide cleavage, 3 h; inhibition, % at 7 µM; 0.62% of 370,000 active;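 active means inhibition above a per-campaign cutoff equal to the mean of compounds falling between control-based bounds plus 3 SD, cut at about 20% in these data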;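 further: 0% = DMSO wells while the 100% control is not disclosed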
Target sequence (O14672 214-748 limits assumed): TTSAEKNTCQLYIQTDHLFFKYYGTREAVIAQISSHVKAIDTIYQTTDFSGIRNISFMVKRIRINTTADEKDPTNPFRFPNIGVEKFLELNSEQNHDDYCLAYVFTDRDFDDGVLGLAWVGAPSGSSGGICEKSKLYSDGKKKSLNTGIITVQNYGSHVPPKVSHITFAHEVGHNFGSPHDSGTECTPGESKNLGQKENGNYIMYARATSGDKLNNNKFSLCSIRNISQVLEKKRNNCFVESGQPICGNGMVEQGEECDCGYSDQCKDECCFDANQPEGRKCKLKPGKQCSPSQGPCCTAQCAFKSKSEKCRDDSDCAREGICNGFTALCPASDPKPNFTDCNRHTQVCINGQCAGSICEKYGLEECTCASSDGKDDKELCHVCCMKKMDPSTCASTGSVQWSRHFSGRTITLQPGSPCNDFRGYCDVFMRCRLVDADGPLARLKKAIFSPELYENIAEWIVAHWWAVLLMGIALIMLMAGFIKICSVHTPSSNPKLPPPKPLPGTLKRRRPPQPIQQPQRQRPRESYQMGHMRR
proKLK7 act = activators of human kallikrein-7 zymogen; P49862; purified proKLK7, EDANS-DABCYL substrate fluorescence; 100% is mature enzyme control, 0% vehicle; activation, % at 7 µM; 0.9% of 370,000 active; AID 652039;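 active means activation above the mean of all tested compounds plus 3 SD, computed per campaign excluding outliers beyond control limits, cut at about 13% in these data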
An asterisk follows results filed as active; nt = no result given. Most compounds without a hit are left out; they make up all but 4.6% or so of the library.

SMILES	FAS TE block	ADAM17 inh	GRIN3A LBD mod	ADAM10 inh	proKLK7 act
CCOC(=O)CC[C@@]1(C(=O)OCC)C[C@@H](CC(=O)NCCCN2CCCC2=O)C(=O)N2CCCC=C21	nt	-1	nt	-9	0
COC(=O)c1cc(-c2cccc(C(C)C)c2)c(=O)n2c1CCC2	nt	-5	nt	-16	1
Cc1c(NC(=O)C2CCCN(S(=O)(=O)c3ccccc3[N+](=O)[O-])C2)c(=O)n(-c2ccccc2)n1C (centres undefined)	nt	2	nt	4	0
Cc1c(Cl)c([N+](=O)[O-])nn1CCCC(=O)Nc1cccc(O)c1	4	-2	12*	-5	0
COC(=O)c1ccc(NC(C(=O)OC)C(C)C)c([N+](=O)[O-])c1 (centres undefined)	1	0	9	-1	0
COc1cc(/C=N/NC(=O)CC#N)cc(Br)c1O	-7	-36	1	-107	1
CN1CCN(C(=O)c2ccc(N3CCCC3=O)cc2)CC1	-6	-5	333*	-5	-1
O=C(Nc1cccc(S(=O)(=O)Nc2ccc(Cl)cc2)c1)c1ccc(Cl)nc1	42	8	21*	31*	0
COc1ccccc1-c1oc2ccccc2c1-c1ccc2cc[nH]c2c1	32	-37	21*	-148	-18
O=C(Nc1ccc(OC(F)(F)F)cc1)Oc1ccccc1N1CCCCC1	11	-2	13*	-2	1
CSC(=S)NN=C(C)c1cccc(C)n1	2	-4	15*	-7	0
COc1cccc(-c2csc(N3CCN(C(=S)Nc4ccc(Cl)cc4)CC3)n2)c1	20	0	10*	5	0
COc1cc(C(=O)Nc2ccccc2N2CCOCC2)ccc1OCc1c(C)noc1C	2	0	12*	1	0
O=C1COC(c2ccccc2)C2CCCCN12 (centres undefined)	-8	6	16*	4	0
C/C(CC(=O)Nc1ccc(Cl)c(C(F)(F)F)c1)=N\NC(=O)c1ccccc1O	8	-2	24*	-6	-3
O=C(Nc1ccc(F)c(Cl)c1)c1cc(C2CCCCN2C(=O)c2ccc(Cl)cc2)on1 (centres undefined)	22	-1	nt	-3	1
Cc1cccc(OCC(=O)NC(=S)Nc2ccccc2N2CCOCC2)c1C	2	-4	16*	0	-1
C[C@@H]1CN([C@@H](C)CO)C(=O)c2cc(NS(C)(=O)=O)ccc2O[C@H]1CN(C)Cc1ccc(Oc2ccccc2)cc1	-2	1	1	4	0
CCOC(=O)/C(=N\Nc1ccc(C(C)=O)cc1)c1csc(Nc2ccccc2)n1	-11	2	15*	0	0
CC(C)(C)N(NC(=O)NCCCl)C(=O)c1ccccc1Cl	nt	1	nt	1	1
Cc1cc(N/C(=C\C(=O)c2ccccc2)c2ccccc2)ccc1Br	nt	-2	nt	-1	1
Cc1ccc(NC(=S)N/N=C/c2c(C)[nH]c3ccccc23)cc1	11	1	22*	4	-2
Nc1nc(Nc2ccccc2)nc2ccccc12	-9	-7	-2	-7	0
O=C(Nc1ccc2c(c1)OCCO2)C1C(=O)Nc2ccccc2C(=O)N1C1CCCCC1 (centres undefined)	nt	-7	nt	-14	0
CC(C)(C)OC(=O)N1CCN(C(=O)c2[nH]cnc2C(=O)NCc2ccccc2)CC1	-8	2	1	-1	0
SMILES	FAS TE block	ADAM17 inh	GRIN3A LBD mod	ADAM10 inh	proKLK7 act
CCN(C[C@H]1N[C@@](Cc2ccccc2)(C(=O)OC)[C@H]2C(=O)N(C)C(=O)[C@@H]12)S(=O)(=O)c1ccccc1	3	3	1	6	0
O=C(NCc1ccccc1)[C@@H]1CCCN1C(=O)[C@H]1CCCN1C(=O)c1ccccc1Cl	nt	-2	nt	-3	0
Cc1ccc(C(=O)Nc2ccc(Br)c(C(F)(F)F)c2)cc1	34	7	10*	19	0
COc1ccc(CCN(C)c2ccc(S(=O)(=O)N3CCCC3)cn2)cc1OC	3	-4	1	-4	0
Cc1ccc(NC(=O)c2ccc(N/N=C/c3cccc(O)c3)c([N+](=O)[O-])c2)cc1	0	-3	256*	1	0
COc1cccc(NC(=O)Nc2nc(-c3ccc(OC)c(OC)c3)cs2)c1	8	6	23*	12	1
CC1CN(c2nc3ccccc3nc2SCC(=O)N2CCN(S(=O)(=O)c3ccccc3)CC2)CC(C)O1 (centres undefined)	nt	3	nt	0	-3
CC(C)(C)C1CCc2c(sc(NC(=O)c3ccco3)c2C(N)=O)C1 (centres undefined)	12	-4	-2	-3	-1
COC(=O)[C@H](C(C)C)N(CCCc1cn(Cc2ccc(C)cc2)nn1)S(=O)(=O)c1ccc(F)cc1Br	nt	8	nt	14	0
NS(=O)(=O)c1ccc(N/N=C/c2ccc(O)cc2O)c([N+](=O)[O-])c1	11	-4	30*	1	0
COc1ccc([C@H]2CC(=O)C=C(c3ccc(F)cc3OCc3ccccc3)C2)cc1	24	-2	0	3	0
CCOC(=O)/C(C#N)=C/c1ccc(OC(=O)c2ccco2)c(OCC)c1	-3	-1	10*	-5	1
COc1ccc(NS(=O)(=O)c2cc([N+](=O)[O-])ccc2NN=Cc2ccccc2OCC(=O)O)cc1	34	0	40*	-1	1
Cc1ccc(-n2c(SCC(=O)Nc3cccc4ccccc34)nnc2-c2cccs2)cc1	nt	2	nt	6	0
COc1ccc(NC(=O)c2cccc(S(=O)(=O)Nc3ccc(Br)cc3)c2)cn1	22	5	22*	13	-1
O=[N+]([O-])c1cccc(S(=O)(=O)N/N=C\c2ccc3c(c2)OCO3)c1	7	-2	1	4	0
COC(=O)[C@]12C[C@H](CC(=O)N3CCSCC3)C(=O)N(Cc3cccc4ccccc34)C1=C[C@H](C(C)(C)C)O[C@@H]2C	nt	-1	nt	8	0
Cc1c(NC(=O)C2CCCN(S(=O)(=O)c3c(C(C)C)cc(C(C)C)cc3C(C)C)C2)c(=O)n(-c2ccccc2)n1C (centres undefined)	nt	1	nt	2	-1
Cc1cccc2c(N=Nc3ccc(S(=O)(=O)Nc4cccc(Cl)c4)cc3[N+](=O)[O-])c(O)[nH]c12	20	0	13*	-1	0
C/C(=N\NC(=O)Cc1c[nH]c2ccccc12)c1ccc2ccccc2c1	24	-3	15*	-4	-3
CNC(=O)COc1ncnc2sc(C)c(C)c12	-9	-2	14*	7	0
O=C(CCCC(=O)Nc1ccc(Br)cc1)N/N=C/c1ccccc1	3	-1	10*	3	0
Cc1cc(C)n2nc(C(=O)NCc3ccccc3)nc2n1	-7	0	24*	-3	0
